From PubChem BioAssay (NCI)
The panel holds about 79,000 compounds, 15% with a hit somewhere; the sample as a whole holds those more often. Calls of active or inactive are those of the source. No stated cut-off is given here; in the data, active means growth inhibition above about 70%; inactive means the rest.

Key:
[1] = NCI Yeast Anticancer Drug Screen. Data for the rad52 strain (AID 147);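 further: 0% = growth of vehicle-treated control cultures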; conditions: S. cerevisiae rad52 mutant growth inhibition, active compounds read high
Summary of the method: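 DNA repair-defective yeast; compound exposure; growth scored against vehicle controls.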

[2] = NCI Yeast Anticancer Drug Screen. Data for the wt1 strain (AID 149);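 further: 0% = growth of vehicle-treated wt1 cultures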; conditions: S. cerevisiae wt1 strain (SPY 50644) growth inhibition, active compounds read high
Summary of the method: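 Compounds are added to wt1 yeast cultures. Growth is then measured. Inhibition is expressed relative to vehicle-treated controls.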

[3] = NCI Yeast Anticancer Drug Screen. Data for the rad50 strain (AID 155);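 further: 0% = growth of vehicle-only cultures of the same strain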; conditions: S. cerevisiae rad50 strain growth inhibition, active compounds read high
Summary of the method: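 Inhibition values express reduced yeast growth in compound-treated cultures relative to vehicle-treated controls.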

[4] = NCI Yeast Anticancer Drug Screen. Data for the mec2-1 strain (AID 157); conditions: S. cerevisiae mec2-1 strain, active compounds read high
Summary of the method: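 Growth inhibition is read against vehicle-treated controls after compound exposure of the mec2-1 yeast strain, which is defective in DNA damage repair or cell cycle control.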

[5] = NCI Yeast Anticancer Drug Screen. Data for the rad14 strain (AID 159);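 further: 0% = growth of vehicle-treated control cultures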; conditions: S. cerevisiae rad14 strain growth inhibition, active compounds read high
Summary of the method: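 A mutant yeast strain defective in DNA damage repair is treated with compound; inhibition of its growth is scored against untreated, vehicle-exposed cultures.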

[6] = NCI Yeast Anticancer Drug Screen. Data for the sgs1 mgt1 strain (AID 161);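 further: 0% = growth of cultures given vehicle only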; conditions: S. cerevisiae sgs1 mgt1 strain, active compounds read high
Summary of the method: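 Yeast cells carrying a defined DNA-repair defect were exposed to test compounds. Growth inhibition was measured relative to vehicle-treated controls.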

[7] = NCI Yeast Anticancer Drug Screen. Data for the CLN2oe strain (AID 163);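 further: 0% = growth of vehicle-only control cultures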; conditions: S. cerevisiae CLN2oe strain, active compounds read high
Summary of the method: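 Compound-treated yeast; growth vs vehicle ctrl = % inhibition. Genetically altered strain (cell-cycle control).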

[8] = NCI Yeast Anticancer Drug Screen. Data for the cln2 rad14 strain (AID 165);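 further: 0% = growth equal to vehicle treated cultures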; conditions: S. cerevisiae cln2 rad14 strain, active compounds read high
Summary of the method: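 Growth inhibition, relative to vehicle-treated controls, is the read-out. The test organism is a yeast strain with defined genetic alterations, cln2 rad14.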

[9] = NCI Yeast Anticancer Drug Screen. Data for the bub3 strain (AID 167); conditions: S. cerevisiae bub3 mutant strain, active compounds read high
Summary of the method: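 Steps: expose the mutant yeast strain to compound; grow alongside vehicle-treated cultures; measure growth; express inhibition against the vehicle cultures.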

[10] = NCI Yeast Anticancer Drug Screen. Data for the wt2 strain (AID 169);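 further: 0% = growth of vehicle-treated yeast cultures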; conditions: S. cerevisiae wt2 strain growth inhibition, active compounds read high
Summary of the method: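 Compound exposure of yeast; growth compared with vehicle controls; inhibition reported.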

[11] = NCI Yeast Anticancer Drug Screen. Data for the mlh1 strain (AID 171);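 further: 0% = growth of vehicle-treated control cultures of the same strain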; conditions: S. cerevisiae mlh1 strain growth inhibition, active compounds read high
Summary of the method: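 Compounds are applied to a genetically altered yeast strain, and its growth is compared with that of vehicle-treated cultures to give percent inhibition.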

[12] = NCI Yeast Anticancer Drug Screen. Data for the sgs1 strain (AID 173);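 further: 0% = growth of vehicle-only control cultures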; conditions: S. cerevisiae sgs1 mutant, active compounds read high
Summary of the method: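 Compounds applied to genetically altered yeast; growth compared with vehicle-treated cultures to give % inhibition.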

[13] = NCI Yeast Anticancer Drug Screen. Data for the mlh1 rad18 strain (AID 175); conditions: S. cerevisiae mlh1 rad18 strain growth inhibition, active compounds read high
Summary of the method: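 Cells of a genetically altered yeast strain, deficient in DNA damage repair, were treated with compound. Their growth was then compared with that of vehicle-treated cultures to give inhibition.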

[14] = NCI Yeast Anticancer Drug Screen. Data for the rad18 strain (AID 177); conditions: S. cerevisiae rad18 mutant growth inhibition, active compounds read high
Summary of the method: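 Compounds are applied to a repair-deficient yeast strain, and growth is compared with that of vehicle-treated cultures to give percent inhibition.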

[15] = NCI Yeast Anticancer Drug Screen. Data for the rad50EPP+ strain (AID 151);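 further: 0% = growth of vehicle-treated control cultures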; conditions: S. cerevisiae rad50 mutant strain, active compounds read high
Summary of the method: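 rad50EPP+ yeast treated with test compounds. Readout: growth vs vehicle control.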

[16] = at 5.0 µM (retest, dose inferred, filed as 0.5)
[17] = at 50.0 µM (retest, dose inferred, filed as 5.0)

Measured: growth inhibition

Cc1cccc(/C=N\NC(=S)N2CCCCC2)n1
inactive: [1]; at 1.2 µM -17% | [1]; at 3.7 µM 67% | [2]; at 1.2 µM -5% | [3]; at 1.2 µM 19% | [3]; at 3.7 µM 57% | [4]; at 1.2 µM -41% | [5]; at 1.2 µM -19% | [7]; at 1.2 µM 8% | [9]; at 1.2 µM -2% | [10]; at 1.2 µM 7% | [11]; at 1.2 µM -33% | [11]; at 3.7 µM 63% | [12]; at 1.2 µM 2% | [14]; at 1.2 µM -7%
active: [1]; at 11.0 µM 97% | [1]; at 33.0 µM 98% | [1]; at 100.0 µM 97% | [2]; at 3.7 µM 92% | [2]; at 11.0 µM 99% | [2]; at 33.0 µM 99% | [2]; at 100.0 µM 99% | [3]; [16] 98% | [3]; at 11.0 µM 97% | [3]; at 33.0 µM 97% | [3]; [17] 100% | [3]; at 50.0 µM 88.8% | [3]; at 100.0 µM 98% | [4]; at 3.7 µM 93% | [4]; [16] 97% | [4]; at 11.0 µM 98% | [4]; at 33.0 µM 99% | [4]; [17] 100% | [4]; at 50.0 µM 93.2% | [4]; at 100.0 µM 98% | [5]; at 3.7 µM 90% | [5]; at 11.0 µM 98% | [5]; at 33.0 µM 98% | [5]; at 100.0 µM 98% | [6]; [16] 97% | [6]; [17] 99% | [6]; at 50.0 µM 91.5% | [7]; at 3.7 µM 85% | [7]; at 11.0 µM 98% | [7]; at 33.0 µM 98% | [7]; at 100.0 µM 91% | [8]; [16] 98% | [8]; [17] 100% | [8]; at 50.0 µM 92.8% | [9]; at 3.7 µM 93% | [9]; [16] 97% | [9]; at 11.0 µM 98% | [9]; at 33.0 µM 99% | [9]; [17] 99% | [9]; at 50.0 µM 91.8% | [9]; at 100.0 µM 99% | [10]; at 3.7 µM 92% | [10]; at 11.0 µM 99% | [10]; at 33.0 µM 99% | [10]; at 100.0 µM 95% | [11]; at 11.0 µM 98% | [11]; at 33.0 µM 98% | [11]; at 100.0 µM 99% | [12]; at 3.7 µM 93% | [12]; at 11.0 µM 98% | [12]; at 33.0 µM 99% | [12]; at 100.0 µM 98% | [13]; [16] 98% | [13]; [17] 99% | [13]; at 50.0 µM 88.7% | [14]; at 3.7 µM 92% | [14]; at 11.0 µM 97% | [14]; at 33.0 µM 98% | [14]; at 100.0 µM 98%

Nc1cc(S(N)(=O)=O)ccc1SSc1ccc(S(N)(=O)=O)cc1N
active: [1]; at 100.0 µM 81% | [15]; at 33.0 µM 79% | [15]; at 100.0 µM 93% | [3]; at 50.0 µM 71.6% | [3]; at 100.0 µM 71% | [5]; at 100.0 µM 89% | [11]; at 100.0 µM 75% | [12]; at 100.0 µM 82% | [13]; at 50.0 µM 73%
inactive: [1]; at 1.2 µM 1% | [1]; at 3.7 µM 10% | [1]; at 11.0 µM 21% | [1]; at 33.0 µM 50% | [15]; at 1.2 µM -2% | [15]; at 3.7 µM 2% | [15]; at 11.0 µM 19% | [3]; at 1.2 µM 5% | [3]; at 3.7 µM 8% | [3]; [16] 13% | [3]; at 11.0 µM 22% | [3]; at 33.0 µM 33% | [3]; [17] 52% | [4]; at 1.2 µM 1% | [4]; at 3.7 µM 5% | [4]; [16] 9% | [4]; at 11.0 µM 12% | [4]; at 33.0 µM 29% | [4]; [17] 10% | [4]; at 50.0 µM 41.1% | [4]; at 100.0 µM 63% | [5]; at 1.2 µM 1% | [5]; at 3.7 µM -7% | [5]; at 11.0 µM 3% | [5]; at 33.0 µM 12% | [6]; [16] -7% | [6]; [17] 55% | [6]; at 50.0 µM 56.6% | [7]; at 1.2 µM 1% | [7]; at 3.7 µM -1% | [7]; at 11.0 µM 2% | [7]; at 33.0 µM 13% | [7]; at 100.0 µM 49% | [8]; [16] 16% | [8]; [17] 0% | [8]; at 50.0 µM 21.7% | [9]; at 1.2 µM -1% | [9]; at 3.7 µM 3% | [9]; [16] -21% | [9]; at 11.0 µM 9% | [9]; at 33.0 µM 21% | [9]; [17] 12% | [9]; at 50.0 µM 62.3% | [9]; at 100.0 µM 67% | [10]; at 1.2 µM -1% | [10]; at 3.7 µM -1% | [10]; at 11.0 µM 4% | [10]; at 33.0 µM 27% | [10]; at 100.0 µM 54% | [11]; at 1.2 µM 4% | [11]; at 3.7 µM 4% | [11]; at 11.0 µM 12% | [11]; at 33.0 µM 28% | [12]; at 1.2 µM 2% | [12]; at 3.7 µM 9% | [12]; at 11.0 µM 26% | [12]; at 33.0 µM 53% | [13]; [16] 5% | [13]; [17] 31%
